The record followed here is PubChem BioAssay (NCI).

Holding throughout (test): NCI-60 one-dose screen, 48 h (100 = growth as untreated, 0 = no growth, -100 = all killed)
In one experiment the test system is SK-MEL-2 melanoma. The following applies: 10 µM unless noted.
A further experiment has as its system EKVX NSCLC. The following applies: 10 µM unless noted.
Another experiment relates to SN12C renal. The following applies: 10 µM unless noted.
For the next experiment, the system named is UO-31 renal. The following applies: 10 µM unless noted.
The next experiment has as its system TK-10 renal. The following applies: 10 µM unless noted.
Another experiment has as its system ACHN renal. The following applies: 10 µM unless noted.
Another experiment relates to CAKI-1 renal. The following applies: 10 µM unless noted.
The test system of the next experiment is CCRF-CEM leukemia. The following applies: 10 µM unless noted.
The subject of another experiment is MOLT-4 leukemia. The following applies: 10 µM unless noted.
The next experiment deals with SR leukemia. The following applies: 10 µM unless noted.
The test system of the next experiment is RPMI-8226 leukemia. The following applies: 10 µM unless noted.
The next experiment concerns OVCAR-8 ovarian. The following applies: 10 µM unless noted.
The test system of another experiment is OVCAR-5 ovarian. The following applies: 10 µM unless noted.
The next experiment deals with SK-OV-3 ovarian. The following applies: 10 µM unless noted.
A further experiment relates to IGROV1 ovarian. The following applies: 10 µM unless noted.
In another experiment the test system is OVCAR-3 ovarian. The following applies: 10 µM unless noted.
Another experiment relates to HS 578T breast. The following applies: 10 µM unless noted.
The next experiment has as its system NCI/ADR-RES ovarian. The following applies: 10 µM unless noted.
The subject of the next experiment is A498 renal. The following applies: 10 µM unless noted.
The test system of another experiment is OVCAR-4 ovarian. The following applies: 10 µM.

About 83,000 compounds went through this panel and 20% of them were active in at least one assay; those are over-represented in the sample as a whole.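 Testing used 96-well plates and a 48-hour single-concentration exposure. Example: -40 means 40% of the starting cells died.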 A number with no mark means an inactive call. Active and inactive are the calls of the source. Rule for the calls: active = growth percent below 10; inactive = the rest.

As to `CCOc1ccc(S(=O)(=O)Nc2ccc3c(c2)N(S(=O)(=O)CC)CCC3)cc1`, the growth is 111% with SK-MEL-2 melanoma; 96.1% in the experiment on EKVX NSCLC; 85.1% in the experiment with SN12C renal; 80.9% in the experiment with UO-31 renal; 80.9% in the experiment with TK-10 renal; 45% with ACHN renal. Also, the growth was 55.1% in the experiment with CAKI-1 renal; 81.1% in the experiment on CCRF-CEM leukemia; 71% in the experiment with MOLT-4 leukemia; 97.6% in the experiment on SR leukemia; 77.1% in the experiment with RPMI-8226 leukemia; 77.5% in the experiment on OVCAR-8 ovarian. The growth is 94.6% with OVCAR-5 ovarian; 72.7% in the experiment with SK-OV-3 ovarian; 71.3% in the experiment on IGROV1 ovarian; 54.3% with OVCAR-3 ovarian; 80.7% in the experiment with HS 578T breast; 89.9% with NCI/ADR-RES ovarian.
Take `COc1cc(Cl)cc(-c2nn(C(=O)NS(=O)(=O)c3ccccc3)cc2-c2ccncc2)c1`: the growth in the experiment on SK-MEL-2 melanoma was 98.7%; with EKVX NSCLC it was 61.2%; in the experiment with SN12C renal, 94.5%; in the experiment on UO-31 renal it was 70.6%; with TK-10 renal it was 97.2%; with ACHN renal, 80%. For the same compound, the growth was 80.9% in the experiment with CAKI-1 renal; 82.9% in the experiment on A498 renal; 82.8% in the experiment with MOLT-4 leukemia; 87.6% in the experiment on SR leukemia; 91.7% in the experiment on RPMI-8226 leukemia; 33.1% in the experiment with OVCAR-8 ovarian. Besides, the growth is 96.5% in the experiment with OVCAR-5 ovarian; 83.2% in the experiment with SK-OV-3 ovarian; 92.1% with IGROV1 ovarian; 104% in the experiment with OVCAR-3 ovarian; 79.2% in the experiment on HS 578T breast; 97.5% in the experiment on NCI/ADR-RES ovarian.
For `CCOC(=O)C1=C(C(=O)c2ccc(Br)cc2)C(c2ccc(Br)cc2)NC(=S)N1` (stereo not drawn), the growth in the experiment with SK-MEL-2 melanoma is 110%; with EKVX NSCLC, 104%; with SN12C renal it was 98.3%; in the experiment on UO-31 renal, 76.8%; in the experiment with TK-10 renal, 130%; with ACHN renal, 97.6%. The growth in the experiment on CAKI-1 renal was 86%; in the experiment with A498 renal, 90.6%; with MOLT-4 leukemia, 114%; in the experiment with SR leukemia it was 108%; in the experiment on RPMI-8226 leukemia it was 111%; in the experiment with OVCAR-8 ovarian, 97.8%. For the same compound, the growth in the experiment on OVCAR-5 ovarian was 108%; in the experiment on OVCAR-4 ovarian, 107%; in the experiment with SK-OV-3 ovarian it was 110%; in the experiment with IGROV1 ovarian, 92%; with OVCAR-3 ovarian, 105%; in the experiment on NCI/ADR-RES ovarian it was 103%.
With `c1cc2ccc3cc2cc1CNCCN1CCNCc2ccc4ccc(cc4c2)CNCCN(CCNC3)CCNCc2ccc3ccc(cc3c2)CNCC1`, the growth was -9.83% (active) in the experiment on SK-MEL-2 melanoma; 48.7% with EKVX NSCLC; 1.52% (active) in the experiment with SN12C renal; 82.4% with UO-31 renal; 75.2% in the experiment with TK-10 renal; 91.2% in the experiment on ACHN renal. In addition, the growth was 93.8% in the experiment with CAKI-1 renal; 51% with CCRF-CEM leukemia; 8.03% (active) in the experiment with MOLT-4 leukemia; 10.1% with SR leukemia; 7.69% (active) in the experiment on RPMI-8226 leukemia; 69.3% in the experiment with OVCAR-8 ovarian. For the same compound, the growth was 0.497% (active) in the experiment with OVCAR-5 ovarian; -7.14% (active) in the experiment with OVCAR-4 ovarian; 21.9% with IGROV1 ovarian; -1.21% (active) in the experiment on OVCAR-3 ovarian; 48.4% in the experiment with HS 578T breast; 99% in the experiment with NCI/ADR-RES ovarian.
As for `CC1(C)[C@@H](NOCCCN)CC[C@]2(C)[C@H]3C(=O)C=C4[C@@H]5C[C@](C)(C(=O)O)CC[C@]5(C)CC[C@@]4(C)[C@]3(C)CC[C@@H]12`, the growth in the experiment with SK-MEL-2 melanoma was -63.8% [100 µM] (active); with EKVX NSCLC, -41.4% [100 µM] (active); in the experiment with SN12C renal, -82.8% [100 µM] (active); with UO-31 renal it was -100% [100 µM] (active); in the experiment on TK-10 renal, -84.1% [100 µM] (active); with ACHN renal, -100% [100 µM] (active). In addition, the growth with CAKI-1 renal is -79.1% [100 µM] (active); in the experiment on A498 renal, -88.7% [100 µM] (active); in the experiment on MOLT-4 leukemia, -6.4% [100 µM] (active); with SR leukemia it was 17.9% [100 µM]; in the experiment on RPMI-8226 leukemia, -5.46% [100 µM] (active); in the experiment on OVCAR-8 ovarian, -25.9% [100 µM] (active). The growth in the experiment with OVCAR-5 ovarian is -100% [100 µM] (active); with SK-OV-3 ovarian it was -23.7% [100 µM] (active); with IGROV1 ovarian, -88.5% [100 µM] (active); with OVCAR-3 ovarian, -50.1% [100 µM] (active); in the experiment with HS 578T breast it was -22.8% [100 µM] (active); in the experiment with NCI/ADR-RES ovarian, -34.2% [100 µM] (active).
Consider `CCCCOC(=O)c1cccc([N+](=O)[O-])c1`, for which the growth in the experiment on SK-MEL-2 melanoma is 113%; with EKVX NSCLC, 93.4%; in the experiment with SN12C renal, 108%; with UO-31 renal it was 94.7%; in the experiment with TK-10 renal it was 111%; in the experiment with ACHN renal it was 112%. Further, the growth is 105% in the experiment with CAKI-1 renal; 94.7% in the experiment on A498 renal; 122% in the experiment with MOLT-4 leukemia; 132% with SR leukemia; 90.2% in the experiment with RPMI-8226 leukemia; 100% in the experiment with OVCAR-8 ovarian. In addition, the growth with OVCAR-5 ovarian is 97.9%; in the experiment with OVCAR-4 ovarian, 113%; in the experiment on SK-OV-3 ovarian it was 109%; in the experiment with OVCAR-3 ovarian it was 114%; in the experiment on HS 578T breast it was 114%; in the experiment with NCI/ADR-RES ovarian, 107%.
With `Nc1cccc2c1C(=O)c1cccc(NC(=O)c3ccccc3)c1C2=O`, the growth is 33.4% in the experiment on SK-MEL-2 melanoma; 2.26% (active) in the experiment on EKVX NSCLC; 47.1% with SN12C renal; 9.99% (active) with UO-31 renal; 32.1% in the experiment on TK-10 renal; 41.5% with ACHN renal. The growth was 12% with CAKI-1 renal; 16.7% in the experiment with A498 renal; 41% in the experiment with MOLT-4 leukemia; 15.1% with SR leukemia; 15.2% in the experiment on RPMI-8226 leukemia; 34.4% with OVCAR-8 ovarian. Moreover, the growth was 57.6% in the experiment on OVCAR-5 ovarian; 53% in the experiment with OVCAR-4 ovarian; 20.4% with SK-OV-3 ovarian; -41.1% (active) in the experiment on OVCAR-3 ovarian; -31.1% (active) in the experiment with NCI/ADR-RES ovarian.
For `CC(C)CCNCC(C)(C)O`, the growth in the experiment on SK-MEL-2 melanoma was 107%; in the experiment on EKVX NSCLC it was 106%; in the experiment on SN12C renal it was 110%; in the experiment on UO-31 renal, 92.3%; in the experiment on TK-10 renal it was 104%; in the experiment with ACHN renal, 107%. The growth was 99.1% in the experiment with CAKI-1 renal; 116% in the experiment with CCRF-CEM leukemia; 110% in the experiment on MOLT-4 leukemia; 97.9% in the experiment on SR leukemia; 120% in the experiment with RPMI-8226 leukemia; 99.4% in the experiment on OVCAR-8 ovarian. The growth is 101% in the experiment with OVCAR-5 ovarian; 115% in the experiment on OVCAR-4 ovarian; 110% with SK-OV-3 ovarian; 118% in the experiment on IGROV1 ovarian; 119% with OVCAR-3 ovarian; 118% in the experiment on HS 578T breast.
